Test results reported in PubChem BioAssay (NCI).
Compounds without any hit were thinned out: in the full panel of roughly 83,000, 20% have a hit.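 Results are percent growth after 48 hours of single-concentration exposure. 100 means growth as in untreated cells, lower positive values show inhibition; negative values down to -100 show cell death.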 Active and inactive are the calls of the source. The calls were made as follows: active = growth percent below 10; inactive = the rest.

Experiments:
Experiment in all cases: NCI-60 one-dose screen, 48 h (100 = growth as untreated, 0 = no growth, -100 = all killed)
Conditions in all cases: 10 µM unless noted
HCT-15 colon = system: HCT-15 colon
HT29 colon = system: HT29 colon
SNB-75 CNS = system: SNB-75 CNS
SNB-19 CNS = system: SNB-19 CNS
U251 CNS = system: U251 CNS
PC-3 prostate = system: PC-3 prostate
SK-MEL-5 melanoma = system: SK-MEL-5 melanoma
UACC-62 melanoma = system: UACC-62 melanoma
LOX IMVI melanoma = system: LOX IMVI melanoma
SK-MEL-28 melanoma = system: SK-MEL-28 melanoma

Measured: growth

O=C(c1cccc(F)c1)n1ccc2cc(NC(=S)Nc3cccnc3)ccc21
inactive: HCT-15 colon 89.6% | HT29 colon 103% | SNB-75 CNS 90.6% | SNB-19 CNS 86.5% | U251 CNS 95.1% | PC-3 prostate 96.5% | SK-MEL-5 melanoma 99.6% | UACC-62 melanoma 86.8% | LOX IMVI melanoma 99% | SK-MEL-28 melanoma 106%

O=C(O)CNS(=O)(=O)c1ccc(Oc2ccc(S(=O)(=O)NCC(=O)O)cc2)cc1
inactive: HCT-15 colon 102% | HT29 colon 99.3% | SNB-75 CNS 66.6% | SNB-19 CNS 98.1% | U251 CNS 99.3% | PC-3 prostate 98.6% | SK-MEL-5 melanoma 101% | UACC-62 melanoma 99% | LOX IMVI melanoma 99.8% | SK-MEL-28 melanoma 101%

COc1cnc2c(c1)C(=O)c1c-2n(CCCNCC2CC2)c(=O)c2cc(F)ccc12
inactive: SK-MEL-28 melanoma 22.8%
active: HCT-15 colon 0.625% | HT29 colon -62.7% | SNB-75 CNS -7.63% | SNB-19 CNS 4.94% | U251 CNS -50.4% | PC-3 prostate 9.61% | SK-MEL-5 melanoma -82.8% | UACC-62 melanoma -56.2% | LOX IMVI melanoma -59.4%

CN1CCN(Cc2ccc(NC(=O)c3cncc(C#Cc4cnc5ccc(NC6CCOCC6)nn45)c3)cc2C(F)(F)F)CC1
active: HCT-15 colon -48.4% | HT29 colon 0.122% | SNB-75 CNS -56.8% | SNB-19 CNS -7.17% | U251 CNS -96.7% | PC-3 prostate -15.5% | SK-MEL-5 melanoma -97.7% | UACC-62 melanoma -61.8% | LOX IMVI melanoma -83.8% | SK-MEL-28 melanoma -74.6%

CC(C)=CCc1c2c(c(O)c3c1O[C@]14C(=C[C@@H]5C[C@H]1C(C)(C)O[C@@]4(C/C=C(/C)C(=O)O)C5=O)C3=O)CC(O)C(C)(C)O2 (stereo not given in full)
inactive: SNB-19 CNS 22.6%
active: HCT-15 colon -41.6% | HT29 colon -8.66% | SNB-75 CNS -25.7% | U251 CNS -72.4% | PC-3 prostate 7.46% | SK-MEL-5 melanoma -96.6% | UACC-62 melanoma -26.1% | LOX IMVI melanoma -95.4% | SK-MEL-28 melanoma -13.7%

Cc1ccc(NC(=O)c2cccc(CN3CCN(C)CC3)c2)cc1Oc1ccc(-c2[nH]nc3ncnc(N)c23)cc1
active: HT29 colon 5.69%
inactive: HCT-15 colon 86.1% | SNB-75 CNS 66.8% | SNB-19 CNS 81.9% | U251 CNS 64.6% | PC-3 prostate 72.9% | SK-MEL-5 melanoma 76.7% | UACC-62 melanoma 73% | LOX IMVI melanoma 29.9% | SK-MEL-28 melanoma 72.9%

CCc1ccc(NC(=O)N[C@@H](Cc2cccc(F)c2)C(=O)N[C@@H]2C(=O)N3CCC[C@H]3C(=O)N3CCCC[C@H]3C(=O)N[C@@H](C)C(=O)N3C[C@H](C)C[C@H]3C(=O)O[C@H]2C)c(F)c1
active: SK-MEL-5 melanoma -20.9%
inactive: HCT-15 colon 11.6% | HT29 colon 20.1% | SNB-75 CNS 20.8% | SNB-19 CNS 27.5% | U251 CNS 31.1% | PC-3 prostate 15.1% | UACC-62 melanoma 21.1% | LOX IMVI melanoma 14.1% | SK-MEL-28 melanoma 36.1%

O=C1Nc2cc(OC(F)(F)F)ccc2Oc2ccc(-c3ccnc(N4CC[C@H](O)C4)c3)cc21
active: HCT-15 colon -30.6% | HT29 colon -58.7% | SNB-75 CNS -6% | U251 CNS 4.76% | SK-MEL-5 melanoma -58.4% | LOX IMVI melanoma 3.23%
inactive: SNB-19 CNS 35.9% | PC-3 prostate 15% | UACC-62 melanoma 28.8% | SK-MEL-28 melanoma 24.6%

Cc1ccccc1/C=C/c1nn2c(-c3ccoc3C)nnc2s1
inactive: HCT-15 colon 97.9% | HT29 colon 97.7% | SNB-75 CNS 111% | SNB-19 CNS 90.8% | U251 CNS 97.6% | PC-3 prostate 99.4% | SK-MEL-5 melanoma 98.4% | UACC-62 melanoma 88% | LOX IMVI melanoma 101% | SK-MEL-28 melanoma 94.9%

C#CCOc1ccc(C(Nc2ccc(OC)cc2)c2nnnn2C2CCCCC2)cc1 (stereo not given)
inactive: HCT-15 colon 97.1% | HT29 colon 101% | SNB-75 CNS 92.6% | SNB-19 CNS 93.3% | U251 CNS 89.9% | PC-3 prostate 93.8% | SK-MEL-5 melanoma 100% | UACC-62 melanoma 73.4% | LOX IMVI melanoma 89.2% | SK-MEL-28 melanoma 109%

CCC(=O)Nc1cc(Nc2cc(NC3CC3)n3ncc(C#N)c3n2)ccc1C
inactive: HCT-15 colon 13% | HT29 colon 25.8% | SNB-19 CNS 25.9% | U251 CNS 19.5% | PC-3 prostate 19.7% | SK-MEL-5 melanoma 15.2% | UACC-62 melanoma 18.9% | LOX IMVI melanoma 21.1% | SK-MEL-28 melanoma 46.3%
active: SNB-75 CNS -9.89%

CS(=O)(=O)c1ccc2c(c1)c1c(n2C(=O)c2ccc(Cl)cc2)CCCC1
active: HT29 colon 5.05% | SNB-75 CNS 5.66%
inactive: HCT-15 colon 25.7% | SNB-19 CNS 34.9% | U251 CNS 19.9% | PC-3 prostate 22.7% | SK-MEL-5 melanoma 25.5% | UACC-62 melanoma 23.8% | LOX IMVI melanoma 40.5% | SK-MEL-28 melanoma 60.9%

C#C[C@]1(O)CC[C@H]2[C@@H]3CC=C4c5sc(C6CC6)nc5CC[C@]4(C)[C@H]3CC[C@@]21C
inactive: HCT-15 colon 50.4% | HT29 colon 70.2% | SNB-75 CNS 94.8% | SNB-19 CNS 90% | U251 CNS 66.3% | PC-3 prostate 67.2% | SK-MEL-5 melanoma 93.5% | UACC-62 melanoma 67.7% | LOX IMVI melanoma 62.6% | SK-MEL-28 melanoma 69.3%

C=C(C)C(=O)O[C@H]1C[C@@]2(C)OC(=CC2=O)[C@H](C)[C@H](O)[C@H]2OC(=O)C(=C)[C@@H]21
inactive: HCT-15 colon 32.6% | HT29 colon 95.6% | SNB-75 CNS 77.2% | SNB-19 CNS 106% | U251 CNS 86.6% | PC-3 prostate 79.7% | SK-MEL-5 melanoma 88.2% | UACC-62 melanoma 52.3% | LOX IMVI melanoma 57.7% | SK-MEL-28 melanoma 61.7%

CC(=O)Nc1ccc(NC(=O)Nc2cccc(-c3nc(-c4ccc(NC(=O)c5cccs5)cc4Cl)no3)c2)cc1C(F)(F)F
inactive: HCT-15 colon 20.2%
active: HT29 colon -36.4% | SNB-75 CNS -73.2% | SNB-19 CNS -33.7% | U251 CNS -57.4% | PC-3 prostate -64.5% | SK-MEL-5 melanoma -77.8% | UACC-62 melanoma -82.4% | LOX IMVI melanoma -88% | SK-MEL-28 melanoma -90.1%

O=C(NNc1nc2cc(F)c(F)cc2n2cccc12)c1ccncn1
inactive: HCT-15 colon 23.6% | HT29 colon 27.3% | SNB-19 CNS 27.5% | U251 CNS 17.9% | PC-3 prostate 33.2% | UACC-62 melanoma 19% | LOX IMVI melanoma 11.7% | SK-MEL-28 melanoma 29.4%
active: SNB-75 CNS -6.38% | SK-MEL-5 melanoma -19.4%

CC(C)(C)OC(=O)N1CCN(S(=O)(=O)/N=C2\NC(=O)NC2=C(Cl)Cl)CC1
inactive: HCT-15 colon 10.9% | HT29 colon 106% | SNB-75 CNS 99.9% | SNB-19 CNS 81.1% | U251 CNS 90.6% | PC-3 prostate 97.5% | SK-MEL-5 melanoma 95.9% | UACC-62 melanoma 96.3% | LOX IMVI melanoma 64.3% | SK-MEL-28 melanoma 85.7%

N#C/C(=C\c1ccc(-c2ccc(F)cc2)o1)C(=O)Nc1ncc(Cc2ccc(Cl)cc2Cl)s1
active: HCT-15 colon -31.7% | HT29 colon 6.93% | SNB-19 CNS -12.9% | PC-3 prostate 1.25% | LOX IMVI melanoma -85.6%
inactive: SNB-75 CNS 58.3% | U251 CNS 21.9% | SK-MEL-5 melanoma 27.4% | UACC-62 melanoma 15.9% | SK-MEL-28 melanoma 39.5%

CC1=CC(=O)CC(C)(C)[C@@]1(O)/C=C/C(C)=C\C(=O)O
active: HCT-15 colon -23.1% | HT29 colon -36.9% | SNB-75 CNS -41.2% | SNB-19 CNS -9.04% | U251 CNS -18.5% | PC-3 prostate -7.5% | SK-MEL-5 melanoma -83% | UACC-62 melanoma -56.9% | LOX IMVI melanoma -75.8% | SK-MEL-28 melanoma -34.6%

COc1cnc2c(c1)C(=O)c1c-2n(CCCn2ccnc2)c(=O)c2cc(OC)c(OC)cc12
active: HCT-15 colon -53.2% | HT29 colon -56.1% | U251 CNS -84.8% | PC-3 prostate -54.9% | SK-MEL-5 melanoma -28.4% | UACC-62 melanoma -11% | LOX IMVI melanoma -51.5%
inactive: SNB-75 CNS 12.4% | SNB-19 CNS 14.9% | SK-MEL-28 melanoma 45.5%

C#C[C@]1(O)CC[C@H]2[C@@H]3CC=C4c5sc(C6CCOCC6)nc5CC[C@]4(C)[C@H]3CC[C@@]21C
inactive: HCT-15 colon 36.1% | HT29 colon 44.2% | SNB-75 CNS 78.9% | SNB-19 CNS 86.1% | U251 CNS 57.6% | PC-3 prostate 63.2% | SK-MEL-5 melanoma 85.2% | UACC-62 melanoma 64.7% | LOX IMVI melanoma 65.8% | SK-MEL-28 melanoma 56.5%

C#CCOc1ccc(C(Nc2ccc(Cl)cc2)c2nnnn2C2CCCCC2)cc1 (stereo not given)
inactive: HCT-15 colon 80% | HT29 colon 92% | SNB-75 CNS 87.4% | SNB-19 CNS 89.5% | U251 CNS 86.9% | PC-3 prostate 75.2% | SK-MEL-5 melanoma 92.3% | UACC-62 melanoma 72.4% | LOX IMVI melanoma 81.4% | SK-MEL-28 melanoma 102%

Nc1cc(F)ccc1NC(=O)c1ccc(NC(=O)C/C=C/c2cccnc2)cn1
inactive: HCT-15 colon 19.8% | HT29 colon 11.4% | SNB-75 CNS 31.9% | SNB-19 CNS 31.7% | U251 CNS 17.9% | PC-3 prostate 36.9% | LOX IMVI melanoma 16.6%
active: SK-MEL-5 melanoma -58.1% | UACC-62 melanoma 5.97% | SK-MEL-28 melanoma -9.71%

COc1cc2c3c(n(CCCNC4CCCCC4)c(=O)c2cc1OC)-c1cc2c(cc1C3=O)OCO2
active: HCT-15 colon -68.7% | HT29 colon -69.2% | SNB-19 CNS 2.72% | U251 CNS -91.1% | PC-3 prostate -83.6% | LOX IMVI melanoma -76.7%
inactive: SNB-75 CNS 80.6% | SK-MEL-5 melanoma 97.2% | UACC-62 melanoma 81% | SK-MEL-28 melanoma 97%
